Assay outcomes as filed in PubChem.
Rows were chosen to be rich in hits. Some 1.4% of all compounds tested hit in one or more screens of this group.
AmpC inh no detg = qHTS Inhibitors of AmpC Beta-Lactamase (assay without detergent) | P00811 | AmpC nitrocefin hydrolysis, absorbance 480 nm, 0.0001% Triton | Potency, µM (doses to about 57.1 µM), most hits filed as inhibitors | 330,000 tested, 0.52% active; note: nearly all actives have a fitted effect of over 20% in size
Target sequence (P00811 whole entry, looked up): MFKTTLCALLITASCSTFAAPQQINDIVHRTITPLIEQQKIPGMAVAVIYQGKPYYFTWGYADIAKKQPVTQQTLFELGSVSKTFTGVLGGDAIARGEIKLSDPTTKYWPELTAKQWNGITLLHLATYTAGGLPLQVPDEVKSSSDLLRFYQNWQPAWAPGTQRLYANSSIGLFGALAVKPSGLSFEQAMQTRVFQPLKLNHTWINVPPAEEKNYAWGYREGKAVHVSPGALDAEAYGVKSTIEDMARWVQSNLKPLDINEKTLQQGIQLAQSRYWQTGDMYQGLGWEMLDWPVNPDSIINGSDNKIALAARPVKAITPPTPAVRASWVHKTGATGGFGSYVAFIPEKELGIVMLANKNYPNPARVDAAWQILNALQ
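20 mM phosphate pH 7.0 + 0.01% (detergent screen) or 0.0001% Triton X-100; 5.3 nM AmpC reagent; cpd preinc 15 min RT; nitrocefin (800 uM stock) to start; A480 q20 s × 4 min; Activity was normalised to no-enzyme and no-compound control wells.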
SARS PLpro yeast = qHTS of Yeast-based Assay for SARS-CoV PLP. Potency, µM (top dose mostly 32.9 µM), usual class: activators. S. cerevisiae expressing SARS-CoV PLpro, growth rescue. 330,000 tested, 0.19% active; calls by dose curve; note: nearly all actives have a fitted effect of over 55% in size
AmpC inh detg = qHTS Inhibitors of AmpC Beta-Lactamase (assay with detergent); P00811; 370,000 tested, 0.041% active; AmpC hydrolysis of nitrocefin, absorbance 480 nm, 0.01% Triton; Potency, µM (top dose mostly 114 µM), hits mostly inhibitors; note: nearly all actives have a fitted effect of over 25% in size
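AmpC (5.3 nM in the dispensed reagent) in 20 mM phosphate pH 7.0 with 0.01% (detergent screen) or 0.0001% Triton X-100 was preincubated with compounds for 15 min at room temperature. Nitrocefin was then added from an 800 uM solution, and hydrolysis was followed at 480 nm.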
NS1 inh = qHTS Assay for Inhibitors of Influenza NS1 Protein Function; Potency, µM (doses to about 46.1 µM); 270,000 tested, 0.4% active; AID 2326, 2010; calls by dose curve; note: actives are rising curves; nearly all actives have a fitted effect of over 50% in size
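S. cerevisiae expressing influenza A NS1, grown in glucose, washed, then diluted 1:100 into pH 6.0 -URA galactose medium with 23 nl compound. Growth recovery read as OD600; NS1-free strain serves as control.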
Giardia FBPA inh-1 = qHTS Assay for Inhibitors of Fructose-1,6-bisphosphate Aldolase from Giardia Lamblia; Potency, µM (series often up to 59.6 µM), actives largely listed as inhibitors; 290,000 tested, 0.71% active; A8B2U2; AID 2451, 2010; purified Giardia FBPA; note: nearly all actives have a fitted effect of over 55% in size
Target sequence (A8B2U2 whole entry, looked up): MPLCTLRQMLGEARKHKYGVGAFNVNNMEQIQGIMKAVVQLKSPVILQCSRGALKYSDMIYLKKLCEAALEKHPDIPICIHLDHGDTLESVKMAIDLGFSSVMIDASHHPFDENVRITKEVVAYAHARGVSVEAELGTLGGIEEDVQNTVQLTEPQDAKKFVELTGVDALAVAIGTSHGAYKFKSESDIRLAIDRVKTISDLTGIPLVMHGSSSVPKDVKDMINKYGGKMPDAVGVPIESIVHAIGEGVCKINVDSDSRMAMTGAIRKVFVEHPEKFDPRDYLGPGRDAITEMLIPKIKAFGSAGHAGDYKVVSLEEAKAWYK
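40 nM FBPA preincubated 10 min at RT with compound (up to 57.5 uM final), then substrate plus GAPDH/TPI/NAD/arsenate coupling and diaphorase/resazurin added. Fluorescence read after 20 min at RT, 525/598 nm.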
Giardia growth = qHTS Assay for Inhibitors of Fructose-1,6-bisphosphate Aldolase from Giardia Lamblia: Giardia lamblia growth inhibition | shares compounds with Giardia FBPA inh-1 | Giardia lamblia trophozoite growth inhibition | Potency, µM (highest dose often 57.5 µM), usual class: inhibitors | 1,500 tested, 5% active | AID 2785, 2010;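 note: trophozoites exposed to compound for 48 h at 37 °C; nearly all actives have a fitted effect of over 70% in size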
Mammal cell tox = qHTS Assay for Inhibitors of Fructose-1,6-bisphosphate Aldolase from Giardia Lamblia: Mammalian cellular toxicity; shares compounds with Giardia FBPA inh-1; mammalian cell viability counter-screen, qHTS; Potency, µM (doses to about 57.5 µM), usual class: inhibitors; 1,500 tested, 4% active; AID 2786, 2010;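 note: Chinese hamster ovary cells used as mammalian cytotoxicity surrogate; viability measured as cellular ATP by luminescence; compound exposure lasted 48 h before reading; nearly all actives have a fitted effect of over 60% in size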
Giardia FBPA inh-2 = qHTS Assay for Inhibitors of Fructose-1,6-bisphosphate Aldolase from Giardia Lamblia: Primary screen confirmation; Potency, µM (titrated, usually from 57.5 µM), usual class: inhibitors; 1,500 tested, 5% active; shares compounds with Giardia FBPA inh-1; purified Giardia aldolase enzyme activity, qHTS; note: nearly all actives have a fitted effect of over 45% in size
Rabbit aldolase = qHTS Assay for Inhibitors of Fructose-1,6-bisphosphate Aldolase from Giardia Lamblia: Rabbit FBPA Selectivity | shares compounds with Giardia FBPA inh-1 | Rabbit muscle FBPA enzyme inhibition, selectivity counter-screen | Potency, µM (series often up to 57.5 µM), actives largely listed as inhibitors | 1,500 tested, 4% active | AID 2794, 2010; note: nearly all actives have a fitted effect of over 60% in size
GAPDH counter = qHTS Assay for Inhibitors of Fructose-1,6-bisphosphate Aldolase from Giardia Lamblia: Coupling assay counterscreen confirmation. Potency, µM (titrated, usually from 57.5 µM), actives largely listed as inhibitors. 1,500 tested, 6% active. AID 2795, 2010. shares compounds with Giardia FBPA inh-1. GAPDH coupling enzyme counterscreen, biochemical, qHTS; note: nearly all actives have a fitted effect of over 55% in size
Large screens that a line does not name were inactive (follow-up assays come after a bar, where shown); [ ] = dose if it differs, or a comment. Unless noted, calls come from the whole dose curve; as a rule, active = well fitted curve in the direction sought with a large enough effect; inconclusive = small, poorly fitted or top-dose-only effect, or another doubt; inactive = no such curve, though single readings can be large; an effect the other way counts as inactive or inconclusive.

O=C1C(=O)c2ccccc2-c2ccccc21	Giardia FBPA inh-1 0.14µM | Giardia growth 13µM | Mammal cell tox 20µM | Giardia FBPA inh-2 1.1µM | Rabbit aldolase 0.89µM | GAPDH counter 1.1µM
Cc1ccc(CNC(=O)CS(=O)(=O)Cc2nc(-c3ccccc3C)oc2C)cc1	none (no result: AmpC inh no detg, SARS PLpro yeast, NS1 inh, Giardia FBPA inh-1)
CCNC(=S)NS(=O)(=O)c1ccc(Cl)cc1	Giardia FBPA inh-1 7.1µM | Giardia growth inactive | Mammal cell tox inactive | Giardia FBPA inh-2 inactive | Rabbit aldolase inactive | GAPDH counter inactive
CC(C)c1ccccc1OCC(O)CN1CCN(S(=O)(=O)c2ccc([N+](=O)[O-])cc2)CC1 (stereo not given)	Giardia FBPA inh-1 18µM | Giardia growth 5.6µM | Mammal cell tox inactive | Giardia FBPA inh-2 inactive | Rabbit aldolase inactive | GAPDH counter inactive
O=C(NCCCl)Nc1cccnc1Cl	none
COc1ccc(S(=O)(=O)NNC(N)=S)cc1	AmpC inh detg inconclusive, Giardia FBPA inh-1 10µM (no result: NS1 inh) | Giardia growth inactive | Mammal cell tox inactive | Giardia FBPA inh-2 inactive | Rabbit aldolase inactive | GAPDH counter inactive
Cc1c(N=Nc2c(O)[nH]c(=O)[nH]c2=O)c(=O)n(-c2ccccc2)n1C	Giardia FBPA inh-1 16µM (no result: NS1 inh) | Giardia growth inactive[10.4 µM] | Mammal cell tox inactive | Giardia FBPA inh-2 inactive | Rabbit aldolase inactive | GAPDH counter inactive
CCOC(=O)c1c(NC(=O)CSc2nnc(-c3c[nH]c4ccccc34)n2CCOC)sc2c1CCCC2	AmpC inh detg inconclusive, NS1 inh inconclusive
COc1ccc(-n2c(=S)[nH]c3[nH]ncc3c2=O)cc1	Giardia FBPA inh-1 18µM | Giardia growth inactive[10.4 µM] | Mammal cell tox inactive | Giardia FBPA inh-2 inactive | Rabbit aldolase inactive | GAPDH counter inactive
CCn1cc2nc(SCc3c(F)cccc3Cl)n(CCc3ccccc3)c(=O)c2n1	none (no result: AmpC inh no detg, SARS PLpro yeast, NS1 inh, Giardia FBPA inh-1)
CCN(CCNCC(O)COCc1ccc(Cl)cc1)c1cccc(C)c1 (stereo not given)	Giardia FBPA inh-1 22µM (no result: NS1 inh) | Giardia growth inactive | Mammal cell tox inactive | Giardia FBPA inh-2 inactive | Rabbit aldolase inactive | GAPDH counter inactive
CN(C)C(=S)NC(=O)c1cccc(Cl)c1	Giardia FBPA inh-1 16µM (no result: NS1 inh) | Giardia growth 7.1µM | Mammal cell tox inactive | Giardia FBPA inh-2 inactive | Rabbit aldolase inactive | GAPDH counter inactive
Cc1ccc(C)c(N2CCN(S(=O)(=O)CC34CCC(CC3=O)C4(C)C)CC2)c1 (stereo not given)	none
C/C(CC(=O)Nc1ccc(Cl)c(Cl)c1)=N\NC(N)=S	Giardia FBPA inh-1 10µM | Giardia growth inactive | Mammal cell tox inactive | Giardia FBPA inh-2 inactive | Rabbit aldolase inactive | GAPDH counter inactive
COc1ccc(/C=N/NC2=NS(=O)(=O)c3ccccc32)cc1OC	NS1 inh inconclusive, Giardia FBPA inh-1 10µM | Giardia growth inactive[10.4 µM] | Mammal cell tox inactive | Giardia FBPA inh-2 inactive | Rabbit aldolase inactive | GAPDH counter inactive
O=C(CN1CCN(c2ccc(F)cc2)CC1)c1ccc(O)cc1O	none (no result: SARS PLpro yeast)
CCOC(=O)N1CCN(Cc2ccc3ccccc3c2)CC1	AmpC inh detg inconclusive, Giardia FBPA inh-1 25µM | Giardia growth inactive[10.4 µM] | Mammal cell tox inactive | Giardia FBPA inh-2 inactive | Rabbit aldolase inactive | GAPDH counter inactive
O=C(Nc1ccccc1)C1=C[C@H](c2coc3ccccc3c2=O)C[C@H](OCCCCO)O1	none
O=C(NNC(=O)C12CC3CC(CC(C3)C1)C2)c1ccccn1	Giardia FBPA inh-1 18µM | Giardia growth inconclusive | Mammal cell tox 32µM | Giardia FBPA inh-2 inactive | Rabbit aldolase inactive | GAPDH counter inactive
COC(=O)CC1C(=O)NCCN1C(=S)Nc1ccccc1 (stereo not given)	none
C=CCn1c(=NC(=O)C2CC2)sc2cc(NC(C)=O)ccc21	none
Cn1nnc(NC(=S)NC(=O)Cc2ccccc2)n1	Giardia FBPA inh-1 1.6µM | Giardia growth inactive | Mammal cell tox inactive | Giardia FBPA inh-2 inactive | Rabbit aldolase inactive | GAPDH counter inactive
O=S(=O)(/N=C(/NC(=S)Nc1ccccc1)c1ccccc1)c1ccc(Cl)cc1	Giardia FBPA inh-1 18µM | Giardia growth inconclusive | Mammal cell tox inactive | Giardia FBPA inh-2 inactive | Rabbit aldolase inactive | GAPDH counter inactive
O=C(CSc1nc2ccccc2c(=O)[nH]1)Nc1ccc(Br)cc1	none (no result: Giardia FBPA inh-1)
CCn1c(SCc2ccccc2)nc2cc(S(N)(=O)=O)ccc21	none
O=[N+]([O-])c1ccccc1/C=N/n1c(C2CCCCC2)n[nH]c1=S	none
